# From PubChem
# A selection: hits, their analogues and other compounds. The true share with any hit is near 3.8%.
# ATXN viability: reduces viability in counter-screen for ATXN expression inhibitors. S2 cells (HEK-293 line with an ATXN2-luciferase reporter) viability, CellTiter-Fluor protease fluorescence, 24 h. Potency, µM (top dose mostly 56.7 µM), usual class: cytotoxic. hit rate 0.49% among 400,000; further: nearly all actives have a fitted effect of over 40% in size
# ATXN2 expr inh: ATXN2 expression inhibition; HEK-293 ATXN2-luciferase reporter, luminescence, 24 h; Potency, µM (titrated, usually from 57 µM), for the others: at the highest dose activity change, negative = inhibition, usual class: inhibitors; hit rate 0.72% among 360,000; AID 1745845; further: on the % scale 0 is the no-effect control and ±100 the full control effect; nearly all actives have a fitted effect of over 55% in size
#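 qHTS (up to 57 uM final) was run with 24 h compound exposure of reporter cells at 37 °C. Each well was multiplexed: SteadyGlo luminescence measured ATXN2-luciferase expression after a fluorogenic Gly-Phe-AFC viability readout (25 uM final).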
# Nrf2 inh: blocks Nrf2 signaling; A549 ARE-Fluc reporter, luciferase luminescence, 18-24 h; Potency, µM (doses to about 46 µM), inactives show top-dose activity change, negative = inhibition, hits mostly inhibitors; hit rate 2.1% among 360,000; AID 504444; further: on the % scale 0 is the no-effect control and ±100 the full control effect; nearly all actives have a fitted effect of over 60% in size
#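 In this cell-based qHTS, ARE-driven firefly luciferase in A549 cells reports Nrf2 activity; the luminescent signal after BugLite lysis is the measured value, with a prior CellTiter-Fluor read for cell health.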
# HepG2 tox: counter-screen for TGF-b inhibitors: cytotoxicity in HepG2 cells. HepG2 CAGA-GFP viability, ATP luminescence, 18 h. Potency, µM (series often up to 46.1 µM), without a hit: top-dose activity change, negative = cytotoxicity, actives largely listed as cytotoxic. hit rate 0.76% among 410,000. AID 588856
#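 CellTiter-Glo luminescence gave cytotoxicity after 18 hours at 37 degrees C. The cells were HepG2 CAGA-GFP in 1% FBS DMEM, stimulated with 500 pg/mL TGF-beta after compound addition. %Activity was normalised to no-cell wells (complete cell-killing) and DMSO (no toxicity), and curves were fitted and classified.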
# A549 tox-1: kills or reduces viability of A549 cells in Nrf2 counter-screen; Potency, µM (doses to about 46 µM), for inactives: top-dose activity change, negative = cytotoxicity, hits mostly inhibitors; hit rate 0.16% among 390,000; A549 ARE-Fluc cells, CellTiter-Fluor viability, 18-24 h; further: on the % scale 0 is the no-effect control and ±100 the full control effect
#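 A549 ARE_Fluc cells in 5% FBS OPTI-MEM were exposed to compounds in concentration-response for 18-24 h at 37 deg C. Viability was read by CellTiter-Fluor fluorescence (Ex 405/Em 525) after 30 min, before the luciferase read.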
# TGFb SMAD3 inh: TGF-b pathway inhibition; HepG2 CAGA-GFP TGF-b/SMAD3 reporter, GFP fluorescence, 18 h; TGF-beta stimulated, 500 pg/mL final; Potency, µM (doses to about 46.1 µM), for the others: at the top dose activity, negative = inhibition, most hits filed as inhibitors; hit rate 1.2% among 410,000; AID 588855; further: on the % scale 0 is the no-effect control and ±100 the full control effect; nearly all actives have a fitted effect of over 65% in size
#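 Read-out: total well GFP (ex488/em500-530) summed from mean per-cell fluorescence. Cells: HEPG2 CAGA-GFP, 1% FBS DMEM, 18 h at 37 degrees C with 500 pg/mL final TGF-beta. Unstimulated wells served as the full-inhibition control; stimulated DMSO wells = 0%.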
# FLuc counter 3: firefly luciferase inhibition, Nrf2 hit validation; shares compounds with Nrf2 inh; purified firefly luciferase, luminescence inhibition; hit rate 4% among 1,400; Potency, µM (doses to about 57.5 µM), for inactives: at the highest dose activity change, negative = inhibition, hits mostly inhibitors; further: on the % scale 0 is the no-effect control and ±100 the full control effect; nearly all actives have a fitted effect of over 65% in size
# Target sequence (P08659 whole entry, looked up): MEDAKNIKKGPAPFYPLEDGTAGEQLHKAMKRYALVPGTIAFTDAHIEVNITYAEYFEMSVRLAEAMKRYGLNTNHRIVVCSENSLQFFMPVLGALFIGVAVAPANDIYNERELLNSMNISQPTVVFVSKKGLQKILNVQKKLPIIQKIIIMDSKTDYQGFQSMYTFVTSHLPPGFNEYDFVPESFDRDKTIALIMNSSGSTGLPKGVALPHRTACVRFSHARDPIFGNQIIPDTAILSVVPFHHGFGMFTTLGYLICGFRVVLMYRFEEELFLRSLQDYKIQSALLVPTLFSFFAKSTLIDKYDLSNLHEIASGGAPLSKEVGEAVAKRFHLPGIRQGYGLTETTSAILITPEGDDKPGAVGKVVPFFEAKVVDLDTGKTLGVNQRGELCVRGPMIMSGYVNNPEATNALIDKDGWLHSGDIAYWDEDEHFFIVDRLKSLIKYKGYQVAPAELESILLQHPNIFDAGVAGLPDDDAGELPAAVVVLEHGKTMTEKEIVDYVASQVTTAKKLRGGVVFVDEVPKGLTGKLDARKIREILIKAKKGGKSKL
# A549 tox-2: toxic to A549 ARE-Fluc cells in Nrf2 counterscreen | shares compounds with Nrf2 inh | A549 ARE-Fluc cells, cytotoxicity counterscreen | AID 720523 | hit rate 2% among 1,400 | Potency, µM (doses to about 46.1 µM), for the others: top-dose activity change, negative = cytotoxicity, most hits filed as inhibitors;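 further: cells exposed to compounds for 18 to 24 hours; on the % scale 0 is the no-effect control and ±100 the full control effect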
# ARE-Fluc inh: Nrf2 inhibition confirmed, A549 ARE-luciferase; shares compounds with Nrf2 inh; A549 ARE-firefly luciferase reporter, luminescence; Potency, µM (top dose mostly 46.1 µM), inactives show at the highest dose activity change, negative = inhibition, usual class: inhibitors; hit rate 74% among 1,400; AID 720524; further: on the % scale 0 is the no-effect control and ±100 the full control effect; nearly all actives have a fitted effect of over 65% in size
# * = called active by the depositor; i = inactive; ? = inconclusive; . = no result given; [ ] = dose if it differs, or a comment. The call rests on the fitted dose curve; in most records, active means well fitted curve in the direction sought with a large enough effect; inconclusive means small, poorly fitted or top-dose-only effect, or another doubt; inactive means no such curve, though single readings can be large; an effect the other way counts as inactive or inconclusive. Potency means the concentration at half of the fitted maximal effect.
SMILES,ATXN viability,ATXN2 expr inh,Nrf2 inh,HepG2 tox,A549 tox-1,TGFb SMAD3 inh,FLuc counter 3,A549 tox-2,ARE-Fluc inh
CCn1nc(C)c(CNC(=O)c2ccc(OC3CCN(Cc4ccccn4)CC3)cc2)c1C,?,-27.0%,1.46µM*,-6.0%,-15.5%,-6.0%,1.3%,-5.6%,1.46µM*
CCc1ccc2ncc3c(-c4ccc(F)cc4)nn(CC(=O)NC4CCCCC4)c3c2c1,.,.,1.64µM*,-3.6%,0.0%,-7.8%,-0.3%,-2.3%,?
COc1cc(OC)c(/C=C/c2nccc3ccccc23)c(OC)c1,.,.,.,-31.1%,.,?,7.57µM*,23.3%,.
Cc1cc(C)cc(NC(=O)CSc2oc(-c3cccs3)nc2S(=O)(=O)c2ccc(Br)cc2)c1,i,5.7%,0.5%[9.27 µM],-5.9%,0.0%,-1.6%,.,.,.
CCc1ccc(NC(=O)c2sc(-n3nc(C)c(Cc4ccc(OC)cc4)c3C)nc2C)cc1,.,.,10.7%,2.1%,0.9%,-8.4%,.,.,.
O=C(c1ccc(N2CCCC2=O)cc1)N1CCN(c2ccccc2Cl)CC1,i,-26.4%,-16.0%,-19.5%,7.6%,-24.1%,.,.,.
Nc1nonc1-n1nnc(C(=O)N/N=C/c2ccccc2)c1CN1CCc2ccccc21,i,-18.8%,10.2%,-5.3%,1.5%,-7.0%,.,.,.
CCN(C(=O)c1ccc(NC(=O)C2CCCCC2C(=O)O)cc1)c1ccccc1 (stereo not given),?,.,.,1.7%,.,-5.6%,.,.,.
Cc1ccc(C(=O)Nc2sc3c(c2C(=O)O)CCC(C)C3)o1 (stereo not given),?,.,5.8µM*,-3.9%,-21.6%,22.2%,2.39µM*,-26.7%,5.17µM*
COc1ccccc1Nc1nc(-c2sc(NC(=O)C(C)(C)C)nc2C)cs1,i,-16.8%,7.31µM*,-38.7%,-4.2%,?,?,-17.6%,20.6µM*
CN(C)CCN1C(=O)c2cccc3cc([N+](=O)[O-])cc(c23)C1=O,?,?,1.64µM*,-13.8%,8.2µM*,6.31µM*,0.9%,?,2.59µM*
Cc1ncc2c(c1CNS(=O)(=O)N(C)C)CCN(C(=O)/C=C/c1ccccc1F)C2,i,.,.,.,.,.,.,.,.
N=c1ccn2c(n1)O[C@H]1[C@H](O)[C@@H](CO)O[C@H]12,i,-38.3%,0.184µM*,-1.5%,-8.9%,0.3%,2.2%,-9.4%,0.092µM*
COc1ccc(CNc2cc(C)nc3ncnn23)c(OC)c1,i,-2.3%,1.64µM*,-3.7%,-23.2%,-20.9%,2.2%,-8.8%,?
Cc1ccc(N2CCN(S(=O)(=O)c3c(C)[nH]c(=O)[nH]c3=O)CC2C)cc1 (stereo not given),i,2.9%,.,-0.8%,12.0%,0.0%,.,.,.
CCn1c(COc2cccc(C)c2C)nnc1SCC(=O)N1CCN(c2ccc(OC)cc2)CC1,i,-17.8%,9.2µM*,4.0%,-6.4%,-2.3%,-0.8%,-15.3%,8.2µM*
CC(Sc1nc2ccccc2c(=O)n1C)C(=O)Nc1ccc2c(c1)OCCO2 (stereo not given),i,-33.7%,5.17µM*,-21.2%,-12.7%,-7.9%,-1.2%,2.9%,?
Cc1nn(-c2ccccc2)c2c1C(c1ccc(O)c(O)c1)N1C(=N2)C(Nc2ccccc2)=Nc2ccccc21 (stereo not given),?,4.7%,-2.2%,3.4%,-7.5%,?,.,.,.
CCOC(=O)CC(NC(=O)CCc1c(C)nc2cc(-c3ccccc3)nn2c1C)c1ccc(C)cc1 (stereo not given),?,?,?,-32.2%,-1.3%,?,.,.,.
CCc1nc(C)cn1S(=O)(=O)c1cc(F)ccc1OC,i,5.7%,0.3%,4.0%,-0.3%,5.2%,.,.,.
CC(C)C(C)NC(=O)COC(=O)c1cccc(C(=O)OCC(=O)NC(C)C(C)C)n1 (stereo not given),?,.,-9.5%,2.9%,0.0%,9.1%,.,.,.
COc1ccc(CNC(=O)Cc2nn(C)c(=O)c3ccccc23)cc1,i,-7.9%,5.8µM*,-1.4%,-19.8%,5.6%,-13.8%,0.0%,4.61µM*
CCOc1ccc(S(=O)(=O)Nc2cccc(-c3ccc(OCC)nn3)c2)cc1,?,0.0%,.,-25.3%,7.1%,0.0%,.,.,.
CCN(CC)S(=O)(=O)c1cc(NC(=O)CNc2cccc(S(=O)(=O)N3CCCC3)c2)ccc1C,?,-30.4%,5.17µM*,-11.4%,-19.2%,?,0.2%,-22.0%,8.2µM*
CC(C)Cc1nnc(NC(=O)C2CCCN(C(=O)c3ccc(Cl)cc3)C2)s1 (stereo not given),i,.,.,1.2%,.,-9.6%,.,.,.
SMILES,ATXN viability,ATXN2 expr inh,Nrf2 inh,HepG2 tox,A549 tox-1,TGFb SMAD3 inh,FLuc counter 3,A549 tox-2,ARE-Fluc inh
Cc1ccc2c(C)c(C(=O)N(Cc3ccc(N(C)C)cc3)Cc3ccco3)oc2c1C,.,.,-19.7%,-20.5%,15.1%,.,.,.,.
Cc1ccc(CCNc2ncnc3onc(C)c23)cc1,?,-28.7%,9.2µM*,-24.5%,-1.4%,-4.1%,?,0.1%,5.8µM*
COc1ccc(NC(=O)COC(=O)Cn2cnc3ccccc3c2=O)c(OC)c1,?,.,3.3%,19.1%,1.0%,2.4%,.,.,.
COc1ccc(NC(=O)COC(=O)c2ccc(OC)c(S(=O)(=O)N3CCCC3)c2)cc1OC,?,?,7.9%,7.5%,-2.8%,-5.3%,.,.,.
Fc1ccc(/C=C/c2ccc3ccccc3n2)cc1,.,.,.,-30.4%,.,?,-24.8%,?,7.31µM*
O=C(c1cccc(Cl)c1)N(Cc1cccc(F)c1)C1CCS(=O)(=O)C1 (stereo not given),.,.,12.7%,-5.3%,0.4%,-29.2%,.,.,.
Cc1ccsc1CNC(=O)c1c(-c2ccccc2)noc1C,i,1.1%,3.2%,-5.7%,-2.5%,12.7%,.,.,.
